Compounds with a hit are over-represented: about 1.1% of the library has one in this group of screens.
SNCA expr inh – reduces expression of the alpha-synuclein gene; Potency, µM (doses to about 57.2 µM), actives largely listed as inhibitors; HEK-293 SNCA-luciferase knock-in, luminescence, 24 h; hit rate 0.17% among 140,000; AID 1671194; further: nearly all actives have a fitted effect of over 45% in size
HEK293 viab – reduces viability of HEK-293 SNCA reporter cells; HEK-293-SNCA-luc viability, GF-AFC fluorescence, 24 h; Potency, µM (doses to about 57.1 µM), most hits filed as cytotoxic; hit rate 0.12% among 150,000; AID 1671193; further: nearly all actives have a fitted effect of over 30% in size
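Cytotoxicity counterscreen: after 24 h compound treatment of genome-edited SNCA-luciferase HEK-293 cells, live-cell protease substrate GF-AFC read by fluorescence after 30 min; activity scaled between DMSO (0%) and medium-only (-100%), curves Hill-fitted.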
IP6K1 inh – IP6K1 kinase inhibition; IP6K1 kinase, ADP-Glo luminescence, 2 h; stronger effect = lower value; activity change, % (series mostly up to about 58 µM); hit rate 0.81% among 140,000; in the data active means activity change below about -25%
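ADP-Glo luminescence measures ADP made by human IP6K1 during a 2 h RT reaction with ATP/IP6 (mix at 1.3 mM/130 uM); top library doses 57.5 and 19.1 uM final.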
GPT2 inhibitor – blocks human glutamate pyruvate transaminase 2; Q8TD30; Recombinant GPT2, coupled pyruvate oxidase/HRP Amplex Red fluorescence; Potency, µM (doses to about 57.7 µM), actives largely listed as inhibitors; hit rate 0.25% among 100,000; AID 1671188; further: nearly all actives have a fitted effect of over 60% in size
Target sequence (Q8TD30 whole entry, looked up): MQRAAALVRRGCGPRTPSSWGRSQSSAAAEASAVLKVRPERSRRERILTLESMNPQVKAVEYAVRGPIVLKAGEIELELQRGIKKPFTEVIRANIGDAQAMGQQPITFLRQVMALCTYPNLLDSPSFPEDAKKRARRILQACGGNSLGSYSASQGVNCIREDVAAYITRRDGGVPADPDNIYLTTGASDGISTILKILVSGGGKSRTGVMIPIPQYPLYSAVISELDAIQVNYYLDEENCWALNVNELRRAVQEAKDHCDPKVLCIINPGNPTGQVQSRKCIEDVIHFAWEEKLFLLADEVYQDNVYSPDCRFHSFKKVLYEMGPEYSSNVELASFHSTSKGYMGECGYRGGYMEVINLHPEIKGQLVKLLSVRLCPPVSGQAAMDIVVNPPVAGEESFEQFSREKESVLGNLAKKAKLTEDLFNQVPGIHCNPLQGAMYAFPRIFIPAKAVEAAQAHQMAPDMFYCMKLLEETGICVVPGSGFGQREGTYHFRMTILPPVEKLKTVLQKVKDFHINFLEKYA
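Fluorescence of coupled pyruvate oxidase/HRP/Amplex Red system (50uM Amplex, 30 min, dark) reports pyruvate formed by GPT2. Enzyme reaction: 10ng/uL GPT2, 2mM L-alanine, 250uM a-KG, 30 min room temperature, pH 7.5; 50uM AOA control.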
GPT2 inh cnf – confirmation of human GPT2 inhibitors | Potency, µM, hits mostly inhibitors | hit rate 90% among 95 | GPT2 enzyme, coupled Amplex Red pyruvate fluorescence | shares compounds with GPT2 inhibitor
Large screens that a line does not name were inactive (follow-up assays come after a bar, where shown). Unless noted, the call rests on the fitted dose curve; in most records, active means well fitted curve in the direction sought with a large enough effect; inconclusive means small, poorly fitted or top-dose-only effect, or another doubt; inactive means no such curve, though single readings can be large; an effect the other way counts as inactive or inconclusive.

N#C/C(=C/c1ccccc1Cl)c1nc2ccccc2c(=O)[nH]1	none (no result: GPT2 inhibitor)
CN1CCC(NC(=O)Cc2c[nH]c3ncc(-c4ccccc4)cc23)CC1	none
COc1ccc(OC)c(CN2CCNc3cnc(Nc4cccnc4)cc3C2)c1	GPT2 inhibitor inconclusive | GPT2 inh cnf 5.6
COc1cc(-c2nc3c([nH]2)CCCNC3=O)ccc1O	GPT2 inhibitor inconclusive | GPT2 inh cnf 6.1
O=C1C(Cl)=C(NCCN2CCOCC2)C(=O)c2ncccc21	HEK293 viab inconclusive, GPT2 inhibitor 1.4µM (no result: IP6K1 inh) | GPT2 inh cnf 1.5
CC1=CC(=O)c2ccccc2C1=O	GPT2 inhibitor inconclusive
CC(=O)Oc1c(-c2ccc(NC(=O)c3ccccc3)cc2)c(-c2cccc(F)c2)nn1-c1ccccc1	GPT2 inhibitor inconclusive
CCOc1cc(N2CCC(O)CC2)ccc1Nc1ncc2c(n1)N(C)c1ccccc1C(=O)N2C	GPT2 inhibitor 12µM (no result: IP6K1 inh) | GPT2 inh cnf 3.1
Cn1nccc1OCc1cn2c(=O)n(C)cc(-c3ccc(F)cc3)c2n1	none (no result: SNCA expr inh, HEK293 viab, IP6K1 inh, GPT2 inhibitor) | GPT2 inh cnf 6.3
COc1ccc(C2=NN(S(C)(=O)=O)C(c3cn(-c4ccccc4)nc3-c3cccs3)C2)cc1 (stereo unspecified)	none (no result: GPT2 inhibitor)
O=C(C1CCCC1)N1CCN(Cc2ccccc2-c2cccnc2)CC1	none
COc1ccccc1CCNc1ncnc2c1nnn2C	none (no result: GPT2 inhibitor)
COc1cccc(CN2CCNc3cnc(Nc4ccccc4)cc3C2)c1	GPT2 inhibitor inconclusive | GPT2 inh cnf 5
COCC(=O)N[C@H]1CC[C@]2(C)CCC([C@H](C)C(=O)NCc3ccccc3OC)[C@H](O)[C@H]2[C@@H]1C (stereo partly specified)	none
CC(C)(C(=O)NCCc1cccs1)C1CCOCC1	none
COc1ccc(NC(=O)Cn2c(-c3ccc(F)cc3)cc(C(C)=O)c2C)c(OC)c1	none (no result: GPT2 inhibitor)
COc1ccc(CNC(=O)N2CCOc3ccc(N(C)C)cc3C2)cc1	GPT2 inhibitor 1.8µM | GPT2 inh cnf 0.86
NC(=O)c1ccc(-c2ncc3cnc(-c4cccc(F)c4)cn23)cc1	none
Cc1ccc(NC(=O)CCNc2c(C)nc3cnccn23)c(F)c1	GPT2 inhibitor inconclusive | GPT2 inh cnf 6.9
O=C(Nc1ccc(C(=O)N2CCN(c3ccc(Cl)cc3)CC2)cc1)c1nsc2ccccc12	HEK293 viab inconclusive (no result: GPT2 inhibitor)
Oc1ccc(Nc2nc(-c3ccc(Cl)cc3)nc3ccccc23)cc1	HEK293 viab inconclusive (no result: GPT2 inhibitor)
CC(C)[C@]1(O)CN(C(=O)Cn2[nH]c3ccccc3c2=O)C[C@H]1C	GPT2 inhibitor inconclusive | GPT2 inh cnf 4.3
Cc1ccc(-c2cc(C(F)(F)F)nn2-c2ccc(S(N)(=O)=O)cc2)cc1	HEK293 viab inconclusive
c1cncc(-c2ccnc(NCCCN3CCCc4ccccc43)n2)c1	GPT2 inhibitor inconclusive | GPT2 inh cnf 2.2
Cn1cc(CN2CCNc3cnc(Nc4ccccc4)cc3C2)cn1	none (no result: SNCA expr inh, HEK293 viab, IP6K1 inh, GPT2 inhibitor) | GPT2 inh cnf 2.8
COc1ccc2[nH]cc(CN3CCC4(CC3)CC(C(=O)N3CCOCC3)N(C)C4)c2c1 (stereo unspecified)	none
COc1ccccc1CN1CCNc2cnc(Nc3ccccc3)cc2C1	GPT2 inhibitor inconclusive | GPT2 inh cnf 4.4
O=C(Cc1c[nH]c2ncc(-c3cccc(O)c3)cc12)N1CCOCC1	SNCA expr inh inconclusive
O=C(c1cnccn1)N1CCC2(CC1)CCC(O)(CN1CCc3ccccc31)CC2	GPT2 inhibitor inconclusive | GPT2 inh cnf 1.1
O=C(Cc1c[nH]c2ncc(-c3ccccc3)cc12)Nc1ccc(Cl)cc1	none
COc1ccc(NC(=O)COc2ccc(-c3nnc4n3CCCC4)cc2)cc1OC	none
c1ccc(CN2CCNc3cc(Nc4ccc(N5CCOCC5)cc4)ncc3C2)cc1	HEK293 viab inconclusive, GPT2 inhibitor inconclusive | GPT2 inh cnf 4.4
COCCN1Cc2[nH]nc(-c3cccc(NC(C)=O)c3)c2CC1=O	none
C[C@]1(CO)[C@H]2Cc3sc(NC(=O)c4ccco4)nc3[C@@H](CC(=O)NCCN3CCOCC3)[C@]2(C)CC[C@H]1O	none
COc1ccc(N2CC3(C2)CN(c2ccccc2)C(=O)O3)cc1OC	GPT2 inhibitor inconclusive | GPT2 inh cnf inconclusive
C=CC(=O)Nc1cccc(Nc2nc(Nc3ccc(NC4CN(CCF)C4)cc3OC)ncc2C(F)(F)F)c1	HEK293 viab 4.7µM, GPT2 inhibitor 8.9µM (no result: SNCA expr inh) | GPT2 inh cnf 3.1
COc1cccc(-c2nn(-c3ccccc3)c(OC(C)=O)c2-c2ccc(NC(=O)c3ccco3)cc2)c1	GPT2 inhibitor inconclusive | GPT2 inh cnf 7.7
COCCNC(=O)c1cc(N2CCOCC2)cc2c1OCCN2C	none (no result: SNCA expr inh, HEK293 viab, IP6K1 inh, GPT2 inhibitor) | GPT2 inh cnf 1.6
CN1CCCN(Cc2ccc3c(c2)OCO3)c2ccccc21	GPT2 inhibitor inconclusive | GPT2 inh cnf 3.1
